# The supplement of paper PMC10849652
# Of roughly 7,900 targets only a part is listed; those with a hit were picked by preference. About 0.6% of all pairs of compound and target were hits. Values without a mark were called inactive.
# Compound: Cc1sc2c(c1C)C(c1ccc(Cl)cc1)=N[C@@H](CC(=O)OC(C)(C)C)c1nnc(C)n1-2
# Experiment: log2 fold change, soluble protein after heating vs DMSO (PISA); higher = thermal stabilisation; K562 cells, 10 uM, 30 min; active = over 0.2 and 3.5 SD of the protein, either way, in both replicates (recomputed)
# Outline: (§1)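 Quantification of soluble protein used TMTpro 16plex LC-MS/MS, with channel sums equalised. Samples were the supernatant after 21,000xg for 90 min of pooled aliquots from K562 cells (2×10^6 cells/mL) treated with 10 μM compound for 30 min, heated for 3 min over 48°C-58°C, and extracted in PBS with 0.5% NP-40 at 4°C. Values, from duplicates, describe thermal stability against control samples on a log2 fold-change scale.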
# Chain of UniProt Q6VY07 (Q6VY07 whole entry, looked up): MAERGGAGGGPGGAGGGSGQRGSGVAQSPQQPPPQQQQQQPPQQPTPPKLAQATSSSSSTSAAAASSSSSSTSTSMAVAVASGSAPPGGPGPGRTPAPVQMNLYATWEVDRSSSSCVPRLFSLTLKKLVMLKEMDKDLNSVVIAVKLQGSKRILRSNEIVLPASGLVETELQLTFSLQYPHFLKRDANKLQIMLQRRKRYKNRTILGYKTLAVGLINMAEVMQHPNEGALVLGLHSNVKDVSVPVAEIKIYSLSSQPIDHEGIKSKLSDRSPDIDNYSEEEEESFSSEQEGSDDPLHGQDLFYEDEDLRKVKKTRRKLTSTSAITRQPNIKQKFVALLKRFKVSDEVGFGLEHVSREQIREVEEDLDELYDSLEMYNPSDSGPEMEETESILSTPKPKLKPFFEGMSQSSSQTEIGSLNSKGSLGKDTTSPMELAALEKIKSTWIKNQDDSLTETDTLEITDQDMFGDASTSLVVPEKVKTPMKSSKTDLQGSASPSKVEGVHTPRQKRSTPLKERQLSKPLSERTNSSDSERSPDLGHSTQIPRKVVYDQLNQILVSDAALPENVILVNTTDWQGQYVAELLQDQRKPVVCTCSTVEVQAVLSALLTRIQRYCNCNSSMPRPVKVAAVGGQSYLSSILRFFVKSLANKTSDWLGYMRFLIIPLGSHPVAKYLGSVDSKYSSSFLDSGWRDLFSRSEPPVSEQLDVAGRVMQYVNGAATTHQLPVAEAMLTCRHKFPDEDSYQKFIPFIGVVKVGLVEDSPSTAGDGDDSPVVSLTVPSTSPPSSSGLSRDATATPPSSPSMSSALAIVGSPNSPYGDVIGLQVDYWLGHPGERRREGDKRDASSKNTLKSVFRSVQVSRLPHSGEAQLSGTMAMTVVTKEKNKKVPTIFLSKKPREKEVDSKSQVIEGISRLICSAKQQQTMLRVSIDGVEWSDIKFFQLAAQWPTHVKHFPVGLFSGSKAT
# Chain of UniProt Q9H019 (Q9H019 whole entry, looked up): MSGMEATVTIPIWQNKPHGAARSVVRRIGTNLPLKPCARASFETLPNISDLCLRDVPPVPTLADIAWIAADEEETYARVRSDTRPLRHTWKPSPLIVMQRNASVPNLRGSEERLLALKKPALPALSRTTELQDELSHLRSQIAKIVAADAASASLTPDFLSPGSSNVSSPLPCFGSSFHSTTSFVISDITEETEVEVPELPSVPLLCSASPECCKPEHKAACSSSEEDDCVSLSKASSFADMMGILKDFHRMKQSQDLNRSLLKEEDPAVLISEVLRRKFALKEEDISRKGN
# Chain of UniProt O75607 (O75607 whole entry, looked up): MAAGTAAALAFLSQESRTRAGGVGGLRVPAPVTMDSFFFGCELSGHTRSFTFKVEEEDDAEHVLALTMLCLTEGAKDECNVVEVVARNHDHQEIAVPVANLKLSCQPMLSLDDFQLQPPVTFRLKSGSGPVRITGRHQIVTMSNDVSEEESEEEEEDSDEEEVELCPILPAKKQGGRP
# Chain of UniProt Q9BZF1 (Q9BZF1 whole entry, looked up): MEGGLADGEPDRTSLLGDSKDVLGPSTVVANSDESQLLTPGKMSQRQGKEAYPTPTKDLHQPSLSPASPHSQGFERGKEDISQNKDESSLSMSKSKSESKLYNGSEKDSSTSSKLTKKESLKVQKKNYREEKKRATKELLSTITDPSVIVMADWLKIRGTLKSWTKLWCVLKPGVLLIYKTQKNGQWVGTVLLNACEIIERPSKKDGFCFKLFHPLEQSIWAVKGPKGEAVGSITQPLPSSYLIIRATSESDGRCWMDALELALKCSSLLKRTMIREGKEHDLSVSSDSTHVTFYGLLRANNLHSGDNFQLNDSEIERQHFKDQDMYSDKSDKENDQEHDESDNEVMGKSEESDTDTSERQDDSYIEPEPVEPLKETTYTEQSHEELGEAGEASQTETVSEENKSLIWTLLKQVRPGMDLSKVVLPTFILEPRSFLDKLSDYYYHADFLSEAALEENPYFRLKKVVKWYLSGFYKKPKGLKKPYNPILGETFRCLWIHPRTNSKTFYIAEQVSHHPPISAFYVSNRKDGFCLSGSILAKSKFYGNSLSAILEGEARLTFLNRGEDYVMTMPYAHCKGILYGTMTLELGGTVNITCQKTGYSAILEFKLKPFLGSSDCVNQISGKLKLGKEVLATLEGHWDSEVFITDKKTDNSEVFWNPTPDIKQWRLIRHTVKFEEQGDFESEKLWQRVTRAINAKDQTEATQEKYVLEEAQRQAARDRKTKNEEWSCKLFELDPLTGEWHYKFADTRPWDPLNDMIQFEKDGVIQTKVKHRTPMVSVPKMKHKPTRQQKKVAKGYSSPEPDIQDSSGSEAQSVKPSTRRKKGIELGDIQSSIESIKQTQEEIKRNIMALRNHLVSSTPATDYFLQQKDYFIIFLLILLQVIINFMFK
# Chain of UniProt Q9UHC9 (Q9UHC9 whole entry, looked up): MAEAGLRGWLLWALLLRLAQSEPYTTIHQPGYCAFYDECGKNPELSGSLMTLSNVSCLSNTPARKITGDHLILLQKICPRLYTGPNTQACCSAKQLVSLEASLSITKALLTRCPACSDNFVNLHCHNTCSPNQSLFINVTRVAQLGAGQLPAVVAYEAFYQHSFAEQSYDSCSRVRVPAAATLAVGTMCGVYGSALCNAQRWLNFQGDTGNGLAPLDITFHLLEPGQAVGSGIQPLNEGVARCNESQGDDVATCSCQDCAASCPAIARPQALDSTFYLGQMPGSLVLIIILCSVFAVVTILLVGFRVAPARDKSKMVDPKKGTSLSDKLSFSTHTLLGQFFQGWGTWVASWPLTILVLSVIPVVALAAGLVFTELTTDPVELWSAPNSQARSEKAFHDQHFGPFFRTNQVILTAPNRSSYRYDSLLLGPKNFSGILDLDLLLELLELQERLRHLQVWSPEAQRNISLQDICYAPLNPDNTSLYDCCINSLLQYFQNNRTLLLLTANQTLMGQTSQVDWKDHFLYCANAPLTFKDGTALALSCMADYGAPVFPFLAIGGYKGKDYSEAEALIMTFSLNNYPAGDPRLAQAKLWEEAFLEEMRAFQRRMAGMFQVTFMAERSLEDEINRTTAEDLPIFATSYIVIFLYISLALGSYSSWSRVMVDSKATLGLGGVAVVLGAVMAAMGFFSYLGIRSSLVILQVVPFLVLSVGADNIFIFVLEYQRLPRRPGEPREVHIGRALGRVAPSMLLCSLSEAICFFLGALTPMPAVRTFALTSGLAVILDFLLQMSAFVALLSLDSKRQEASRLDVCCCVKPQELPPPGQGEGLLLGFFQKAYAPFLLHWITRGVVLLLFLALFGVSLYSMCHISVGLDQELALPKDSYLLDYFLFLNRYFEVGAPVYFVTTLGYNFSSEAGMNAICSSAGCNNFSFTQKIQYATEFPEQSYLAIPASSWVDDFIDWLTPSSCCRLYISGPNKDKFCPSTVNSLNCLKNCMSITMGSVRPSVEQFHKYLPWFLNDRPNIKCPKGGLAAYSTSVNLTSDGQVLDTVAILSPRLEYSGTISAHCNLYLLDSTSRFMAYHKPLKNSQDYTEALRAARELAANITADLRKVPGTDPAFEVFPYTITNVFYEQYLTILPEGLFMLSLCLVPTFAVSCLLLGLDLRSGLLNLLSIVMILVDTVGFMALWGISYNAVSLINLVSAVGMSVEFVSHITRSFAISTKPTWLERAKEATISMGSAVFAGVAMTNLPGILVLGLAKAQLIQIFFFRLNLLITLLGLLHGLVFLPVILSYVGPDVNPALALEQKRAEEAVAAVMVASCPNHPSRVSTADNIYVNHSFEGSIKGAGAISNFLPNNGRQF
# Chain of UniProt O43181 (O43181 whole entry, looked up): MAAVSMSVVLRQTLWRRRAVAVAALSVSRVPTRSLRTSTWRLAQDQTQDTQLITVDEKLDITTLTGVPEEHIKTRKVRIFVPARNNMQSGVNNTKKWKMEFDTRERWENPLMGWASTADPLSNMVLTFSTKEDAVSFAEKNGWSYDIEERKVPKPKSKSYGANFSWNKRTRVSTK
# Chain of UniProt Q9BRA0 (Q9BRA0 whole entry, looked up): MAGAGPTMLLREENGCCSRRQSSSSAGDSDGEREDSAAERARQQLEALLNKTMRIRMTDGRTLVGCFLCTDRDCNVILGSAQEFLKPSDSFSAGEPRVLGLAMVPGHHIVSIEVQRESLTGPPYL
# Chain of UniProt Q4G0T1 (Q4G0T1 whole entry, looked up): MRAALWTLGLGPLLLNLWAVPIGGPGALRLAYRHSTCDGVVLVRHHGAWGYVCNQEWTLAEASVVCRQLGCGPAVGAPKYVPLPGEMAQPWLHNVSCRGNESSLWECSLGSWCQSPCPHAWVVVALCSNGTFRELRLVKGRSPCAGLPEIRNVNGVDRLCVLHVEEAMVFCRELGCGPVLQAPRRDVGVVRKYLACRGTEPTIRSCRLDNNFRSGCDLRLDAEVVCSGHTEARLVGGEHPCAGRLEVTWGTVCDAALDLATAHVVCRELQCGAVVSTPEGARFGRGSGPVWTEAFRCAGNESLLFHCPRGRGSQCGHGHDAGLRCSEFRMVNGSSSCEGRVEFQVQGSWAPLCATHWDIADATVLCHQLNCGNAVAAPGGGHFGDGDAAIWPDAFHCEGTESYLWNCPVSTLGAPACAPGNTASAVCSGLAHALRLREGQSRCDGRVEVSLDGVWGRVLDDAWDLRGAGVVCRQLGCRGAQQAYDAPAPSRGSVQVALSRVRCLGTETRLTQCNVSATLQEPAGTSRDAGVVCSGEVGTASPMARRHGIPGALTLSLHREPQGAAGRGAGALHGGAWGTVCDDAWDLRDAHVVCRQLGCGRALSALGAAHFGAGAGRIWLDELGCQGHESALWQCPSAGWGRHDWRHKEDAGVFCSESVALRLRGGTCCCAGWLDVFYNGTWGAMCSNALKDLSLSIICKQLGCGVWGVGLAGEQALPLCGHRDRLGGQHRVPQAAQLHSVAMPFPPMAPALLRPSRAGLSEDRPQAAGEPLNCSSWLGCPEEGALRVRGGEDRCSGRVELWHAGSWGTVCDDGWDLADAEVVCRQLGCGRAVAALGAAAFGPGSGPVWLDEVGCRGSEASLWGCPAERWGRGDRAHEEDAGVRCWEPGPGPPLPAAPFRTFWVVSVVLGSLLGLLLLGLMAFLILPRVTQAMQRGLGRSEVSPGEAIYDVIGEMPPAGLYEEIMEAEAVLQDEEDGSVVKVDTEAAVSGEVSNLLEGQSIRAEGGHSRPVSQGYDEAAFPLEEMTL
row,Target,log2 fold change
1,NDUFS4 (UniProt O43181),0.093
2,NGLY1 (UniProt Q96IV0),0.014
3,NPM3 (UniProt O75607),0.107
4,MRPS2 (UniProt Q9Y399),0.079
5,NEDD4 isoform 4 (UniProt P46934),0.002
6,MTFR1L (UniProt Q9H019),0.048
7,MRPS27 isoform 2 (UniProt Q92552),0.035
8,NAA11 (UniProt Q9BSU3),-0.12
9,OSBPL8 (UniProt Q9BZF1),-0.018
10,PAAF1 (UniProt Q9BRP4),-0.014
11,MRPS31 (UniProt Q92665),0.044
12,NQO1 (UniProt P15559),-0.015
13,MXRA7 (UniProt P84157),0.002
14,NAT14 (UniProt Q8WUY8),0.043
15,OTUD6B (UniProt Q8N6M0),0.03
16,NMT1 (UniProt P30419),0.076
17,NOP53 (UniProt Q9NZM5),0.353
18,OXSR1 (UniProt O95747),-0.003
19,MKRN2 (UniProt Q9H000),0.122
20,MRPL46 (UniProt Q9H2W6),0.009
21,NAA38 isoform 2 (UniProt Q9BRA0),-0.029
22,MRPS5 (UniProt P82675),0.063
23,NPC1L1 (UniProt Q9UHC9),0.007
24,PACS1 (UniProt Q6VY07),0.002
25,NA isoform 3 (UniProt Q4G0T1),0.024
26,MRPS33 (UniProt Q9Y291),0.098
27,NOL7 (UniProt Q9UMY1),0.188
28,NMRAL1 (UniProt Q9HBL8),-0.139
29,NPEPPS (UniProt P55786),-0.003
30,PAFAH2 (UniProt Q99487),-0.117

# Compound: c1ccc([C@@H]2C[C@H]2NC2CCNCC2)cc1
# Experiment: as above
# Outline: as §1
row,Target,log2 fold change
1,NDUFS4 (UniProt O43181),0.086
2,NGLY1 (UniProt Q96IV0),-0.046
3,NPM3 (UniProt O75607),-0.019
4,MRPS2 (UniProt Q9Y399),0.003
5,NEDD4 isoform 4 (UniProt P46934),-0.007
6,MTFR1L (UniProt Q9H019),0.028
7,MRPS27 isoform 2 (UniProt Q92552),-0.059
8,NAA11 (UniProt Q9BSU3),-0.049
9,OSBPL8 (UniProt Q9BZF1),-0.002
10,PAAF1 (UniProt Q9BRP4),0.008
11,MRPS31 (UniProt Q92665),-0.031
12,NQO1 (UniProt P15559),-0.072
13,MXRA7 (UniProt P84157),0.024
14,NAT14 (UniProt Q8WUY8),-0.047
15,OTUD6B (UniProt Q8N6M0),-0.153
16,NMT1 (UniProt P30419),-0.018
17,NOP53 (UniProt Q9NZM5),0.097
18,OXSR1 (UniProt O95747),-0.03
19,MKRN2 (UniProt Q9H000),-0.017
20,MRPL46 (UniProt Q9H2W6),0.026
21,NAA38 isoform 2 (UniProt Q9BRA0),-0.124
22,MRPS5 (UniProt P82675),-0.077
23,NPC1L1 (UniProt Q9UHC9),0.047
24,PACS1 (UniProt Q6VY07),-0.014
25,NA isoform 3 (UniProt Q4G0T1),-0.126
26,MRPS33 (UniProt Q9Y291),-0.002
27,NOL7 (UniProt Q9UMY1),0.057
28,NMRAL1 (UniProt Q9HBL8),-0.094
29,NPEPPS (UniProt P55786),-0.051
30,PAFAH2 (UniProt Q99487),-0.141
